# Source: PubChem BioAssay (NCATS)
# Where “and” joins values, the source holds several entries; their conditions need not be identical. Equal entries are not always repeated. Records with an inconclusive call do not appear. Values without a mark were called inactive. Calls of active or inactive are those of the source. Calls follow the shape of the dose curve; as a rule, active = well fitted inhibition curve with a large enough effect; inconclusive = small, poorly fitted or top-dose-only effect; inactive = flat fitted curve, though single readings scatter.
# Assays:
# W2 = test: qHTS profiling for inhibitors of Plasmodium falciparum proliferation (AID 504749); conditions: P. falciparum in erythrocytes, SYBR Green DNA, 72 h; series mostly up to 28.7 µM
# Outline: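 Quantitative HTS: compounds pinned into medium, infected erythrocytes added (0.3% parasitemia, 2.5% hematocrit), 72 h culture at 37 C under 5% CO2. Saponin/Triton lysis with SYBR Green I, overnight RT, then fluorescence read.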
# CRL-7250 = normal cell line; test: Cytotoxic Profiling of Annotated Libraries Using Quantitative High-Throughput Screening (AID 1296008); conditions: Five cell lines viability, CellTiter-Glo ATP luminescence, 48-72 h; max response: hits give low values; as to max response: % is scaled to controls: 0 for no effect and ±100 for the full control effect
# Outline: (§1)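 Compounds were pin-transferred onto cells and incubated 48 or 72 hr at 37 degree Celsius, 95% humidity. CellTiter-Glo was added, plates sat 10 min at room temperature, then ATP-coupled luminescence was imaged as the viability read-out.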
# HaCat [1] = test: as above; conditions: Five cell lines viability, CellTiter-Glo ATP luminescence, 48-72 h; max response: hits give low values
# Outline: as §1
# KB-3-1 = test: as above; conditions: Five cell lines viability, CellTiter-Glo ATP luminescence, 48-72 h; max response: hits give low values
# Outline: as §1
# NIH3T3 = test: as above; conditions: Five cell lines viability, CellTiter-Glo ATP luminescence, 48-72 h; max response: hits give low values
# Outline: as §1
# HACAT [2] = test: qHTS assay to identify novel small-molecules to repurpose for Merkel cell carcinoma treatment (AID 1296009); conditions: MCC and control cell lines, CellTiter-Glo viability, 72 h; at 44.8 µM (top of the series) unless noted
# Outline: (§2)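 Viability readout: ATP luminescence (CellTiter-Glo) after 72 hr drug exposure at 37 degree celsius. Dose-response format was 8 points for NPC and 11 points for MIPE; data normalized to in-plate controls.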
# MCC-13 = test: as above; conditions: MCC and control cell lines, CellTiter-Glo viability, 72 h; series mostly up to 46 µM
# Outline: as §2
# MCC-26 = test: as above; conditions: MCC and control cell lines, CellTiter-Glo viability, 72 h; series mostly up to 46 µM
# Outline: as §2
# HEK293 = test: Cytotoxic Profiling of Annotated Libraries Using Quantitative High-Throughput Screening (AID 1296008); conditions: Five cell lines viability, CellTiter-Glo ATP luminescence, 48-72 h; max response: hits give low values; as to max response: % is scaled to controls: 0 for no effect and ±100 for the full control effect
# Outline: as §1
# HEK293T = test: qHTS assay to identify novel small-molecules to repurpose for Merkel cell carcinoma treatment (AID 1296009); conditions: MCC and control cell lines, CellTiter-Glo viability, 72 h; at 44.8 µM (top of the series) unless noted
# Outline: as §2
# Also: nearly all actives have a fitted effect of over 60% in size.
# Potency is read from the fitted curve at half-maximal effect.
smiles,measurement,setting,value
Cc1ccc(O)c([C@H](CCN(C(C)C)C(C)C)c2ccccc2)c1,Potency,W2,0.849 µM (active)
same,max response,CRL-7250,-4.37%
same,outcome,HaCat [1],inactive
same,max response,KB-3-1,-10.6%
same,max response,NIH3T3,-1.6%
same,outcome,HACAT [2],inactive
same,Potency,MCC-13,inactive
same,Potency,MCC-26,inactive
CCc1cc(Cl)c(OC)c(C(=O)NC[C@@H]2CCCN2CC)c1O,max response,CRL-7250,3.41%
same,outcome,HaCat [1],inactive
same,max response,KB-3-1,-11.4% and -0.677% and -21.5%
same,max response,NIH3T3,4.04%
same,outcome,HACAT [2],inactive
same,Potency,MCC-13,inactive
NC(N)=NN=C(/C=C/c1ccc([N+](=O)[O-])o1)/C=C/c1ccc([N+](=O)[O-])o1,Potency,W2,2.39 µM (active)
same,Potency,CRL-7250,5.96 µM (active)
same,Potency,HEK293,4.73 µM (active)
same,Potency,NIH3T3,6.68 µM (active)
same,Potency,MCC-13,2.66 µM (active)
same,Potency,MCC-26,2.66 µM (active)
NC(=O)n1c(O)c(C(=O)c2cccs2)c2cc(Cl)ccc21,max response,CRL-7250,4.52%
same,outcome,HaCat [1],inactive
same,max response,KB-3-1,2.04%
same,max response,NIH3T3,0.218%
same,outcome,HACAT [2],inactive
same,Potency,MCC-13,inactive
CC(=O)OCC(=O)[C@H]1CC[C@H]2[C@@H]3CCC4=CC(=O)CC[C@]4(C)[C@H]3CC[C@]12C,max response,CRL-7250,1.7%
same,outcome,HaCat [1],inactive
same,max response,KB-3-1,-19.8%
same,max response,NIH3T3,0.692%
same,outcome,HACAT [2],inactive
same,Potency,MCC-13,inactive
same,Potency,MCC-26,inactive
CCCN(CCc1cccs1)[C@H]1CCc2c(O)cccc2C1,Potency,W2,1.35 µM (active)
same,max response,CRL-7250,-5.8%
same,outcome,HaCat [1],inactive
same,max response,KB-3-1,5.8%
same,outcome,NIH3T3,inactive
same,outcome,HACAT [2],inactive
same,Potency,MCC-13,inactive
same,Potency,MCC-26,inactive
CCCCC(CC)CN1CN(CC(CC)CCCC)CC(C)(N)C1 (stereo not drawn),max response,CRL-7250,-21.5%
same,max response,HaCat [1],-10.2%
same,max response,KB-3-1,-12.3%
same,max response,NIH3T3,-12.8%
same,Potency,MCC-13,inactive
COc1ccccc1N1CCN(CCCCNC(=O)c2ccc(-c3ccc(C(C)=O)cc3)cc2)CC1,Potency,W2,inactive
same,max response,CRL-7250,-9.94%
same,outcome,HaCat [1],inactive
same,max response,KB-3-1,-4.38%
same,max response,NIH3T3,-11%
same,outcome,HACAT [2],inactive
same,Potency,MCC-13,inactive
same,Potency,MCC-26,inactive
CCN(CC)CCNc1ccc(CO)c2sc3ccccc3c(=O)c12,Potency,W2,0.675 µM (active)
same,Potency,CRL-7250,18.8 µM (active)
same,Potency,HEK293,7.5 µM (active)
same,Potency,NIH3T3,23.7 µM (active)
same,Potency,MCC-13,26.6 µM (active)
CCCCCCCCCCCCCCC[C@H](O)[C@@H](N)CO,max response,CRL-7250,-2.05%
same,max response,HaCat [1],-24.2%
same,max response,KB-3-1,-4.68%
same,max response,NIH3T3,-9.49%
same,Potency,MCC-13,inactive
same,Potency,MCC-26,inactive
CC[N+](C)(CC)CCOC(=O)C(O)(c1ccccc1)C1CCCCC1 (stereo not drawn),max response,CRL-7250,-11.2%
same,outcome,HaCat [1],inactive
same,max response,KB-3-1,5.15%
same,max response,NIH3T3,-5.74%
same,outcome,HACAT [2],inactive
same,Potency,MCC-13,inactive
same,Potency,MCC-26,inactive
OC(C#CCN1CCCC1)(c1ccccc1)c1ccccc1,Potency,W2,2.13 µM (active)
same,outcome,CRL-7250,inactive
same,outcome,HaCat [1],inactive
same,max response,KB-3-1,0.398%
same,max response,NIH3T3,-3.64%
same,outcome,HACAT [2],inactive
same,Potency,MCC-13,inactive
CC(C)n1c(/C=C/[C@@H](O)C[C@@H](O)CC(=O)O)c(-c2ccc(F)cc2)c2ccccc21,Potency,CRL-7250,1.5 µM (active)
same,Potency,HEK293,16.8 µM (active)
same,Potency,NIH3T3,11.9 µM (active)
same,Potency,MCC-13,9.44 µM (active)
same,Potency,MCC-26,13.3 µM (active)
OCCOCCN1CCN(C2=Nc3ccccc3Sc3ccccc32)CC1,Potency,W2,4.26 µM (active)
same,max response,CRL-7250,-6.31%
same,outcome,HaCat [1],inactive
same,max response,KB-3-1,-2.1%
same,max response,NIH3T3,-7.78%
same,outcome,HACAT [2],inactive
same,Potency,MCC-13,inactive
same,Potency,MCC-26,inactive
C[C@@H](O)[C@H]1C(=O)N2C(C(=O)O)=C(S[C@@H]3CN[C@H](CNS(N)(=O)=O)C3)[C@H](C)[C@H]12,Potency,W2,inactive
same,max response,CRL-7250,-1.21%
same,outcome,HaCat [1],inactive
same,max response,KB-3-1,7.85%
same,max response,NIH3T3,3.07%
same,outcome,HACAT [2],inactive
same,Potency,MCC-13,inactive
same,Potency,MCC-26,inactive
COc1ccc(C(=O)c2ccccc2)c(O)c1,Potency,W2,13.5 µM (active)
same,max response,CRL-7250,-4.19%
same,outcome,HEK293,inactive
same,max response,NIH3T3,2.73%
same,outcome,HEK293T,inactive
same,Potency,MCC-13,inactive
same,Potency,MCC-26,inactive
CC(=O)O[C@]1(C(C)=O)CC[C@H]2[C@@H]3C=C(C)C4=CC(=O)CC[C@]4(C)[C@H]3CC[C@@]21C,max response,CRL-7250,-4.16%
same,max response,HaCat [1],-4.96%
same,max response,KB-3-1,11.8%
same,max response,NIH3T3,0.169%
same,Potency,MCC-13,inactive
same,Potency,MCC-26,inactive
CC(=O)Nc1ccc(CC(=O)O)cc1,Potency,W2,inactive
same,max response,HEK293,0.0311%
same,outcome,HaCat [1],inactive
same,max response,KB-3-1,-17.4%
same,max response,NIH3T3,-0.623%
same,outcome,HACAT [2],inactive
same,Potency,MCC-13,inactive
same,Potency,MCC-26,inactive
CCOc1cc(OCC)c(C(=O)CCC(=O)O)cc1OCC,Potency,W2,inactive
same,max response,HEK293,-0.0497%
same,outcome,HaCat [1],inactive
same,max response,KB-3-1,-0.0013%
same,outcome,NIH3T3,inactive
same,outcome,HACAT [2],inactive
same,Potency,MCC-13,inactive
CN1CCN(c2cc3c(cc2F)c(=O)c(C(=O)O)cn3-c2ccc(F)cc2)CC1,Potency,W2,12 µM (active)
same,max response,CRL-7250,-1.2%
same,max response,HaCat [1],2%
same,max response,NIH3T3,-2.14%
same,Potency,MCC-13,inactive
same,Potency,MCC-26,inactive
CCN1/C(=C/C=C/c2sc3ccccc3[n+]2CC)Sc2ccccc21,Potency,W2,0.0953 µM (active)
same,Potency,CRL-7250,0.13 µM (active)
same,Potency,HaCat [1],2.91 µM (active)
same,Potency,KB-3-1,7.31 µM (active)
same,Potency,NIH3T3,1.84 µM (active)
same,Potency,MCC-13,3.26 µM (active)
same,Potency,MCC-26,5.8 µM (active)
O=C(N/N=C/c1ccc([N+](=O)[O-])o1)c1ccc(O)cc1,Potency,HEK293,7.5 µM (active)
same,max response,HaCat [1],-33.9%
